Data: PubChem BioAssay
A number with no mark means an inactive call. Entries that show only a call come without a potency. For some of these results: Potency and affinity values are given separately. Calls of active or inactive are those of the source. Unless noted, the rule behind the calls is not given here.

Legend:
[1] = antimalarial activity against Dd2 strain (AID 2302;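 active = growth inhibition above 50% at the single 2 µM test dose, taken to imply half-maximal potency below 2 µM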); settings: P. falciparum Dd2 in RBCs, LDH growth readout, 72 h; at 2 µM; stronger effect = higher value
[2] = human hepatoma cell viability loss – ATP luminescence, cytotoxicity control for P. falciparum antimalarial project, primary screen (AID 2303;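 active = inhibition above 50%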); settings: HepG2 viability, 24-48 h, at 10 µM, stronger effect = higher value
[3] = biological target: L-lactate dehydrogenase (Plasmodium falciparum (isolate CDC / Honduras)) (UniProt Q27743); assay: PfLDH activity inhibition – cell lysate, 3D7 strain, counter-screen for P. falciparum growth inhibition project (AID 2304); settings: P. falciparum 3D7 crude extract, LDH APAD/NBT absorbance; at 2 µM; stronger effect = higher value
[4] = inhibition of 3D7 malaria parasite growth – strain 3D7 (AID 2306); settings: P. falciparum 3D7 erythrocytic growth, LDH absorbance, 72 h; at 2 µM; stronger effect = higher value
[5] = biological target: Calcium-dependent protein kinase 1 (Plasmodium falciparum (isolate 3D7)) (UniProt P62344); assay: PfCDPK1 kinase inhibitors, biochemical, TCAMS library (AID 1159585; cut-off not given, nearly all actives have IC50 up to about 0.98 µM;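 note: inhibitors leave more ATP so luminescence rises with inhibition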); settings: recombinant PfCDPK1, Kinase-Glo ATP depletion luminescence
[6] = biological target: Plasmodium falciparum protein kinase 6 (PK6, PF3D7_1337100) (UniProt Q8IDW1); assay: PfPK6 kinase inhibitors, biochemical, TCAMS library (AID 1159586); settings: recombinant PfPK6, Kinase-Glo ATP depletion luminescence
[7] = biological target: Protein kinase 7 (PK7), Plasmodium falciparum 3D7 (PF3D7_0213400) (UniProt Q7YTF7); assay: inhibition of Plasmodium PK7 catalytic activity – biochemical, TCAMS antimalarial set, Kinase-Glo luminescence (AID 1159587); settings: recombinant PfPK7, Kinase-Glo ATP depletion luminescence
[8] = biological target: Calcium-dependent protein kinase 4 (Plasmodium falciparum (isolate 3D7)) (UniProt Q8IBS5); assay: PfCDPK4 kinase inhibitors, biochemical, TCAMS library (AID 1159588; cut-off not given, nearly all actives have IC50 up to about 0.91 µM); settings: recombinant PfCDPK4, Kinase-Glo ATP depletion luminescence
Sequence of Calcium-dependent protein kinase 4 (Plasmodium falciparum (isolate 3D7)) (Q8IBS5 whole entry, looked up): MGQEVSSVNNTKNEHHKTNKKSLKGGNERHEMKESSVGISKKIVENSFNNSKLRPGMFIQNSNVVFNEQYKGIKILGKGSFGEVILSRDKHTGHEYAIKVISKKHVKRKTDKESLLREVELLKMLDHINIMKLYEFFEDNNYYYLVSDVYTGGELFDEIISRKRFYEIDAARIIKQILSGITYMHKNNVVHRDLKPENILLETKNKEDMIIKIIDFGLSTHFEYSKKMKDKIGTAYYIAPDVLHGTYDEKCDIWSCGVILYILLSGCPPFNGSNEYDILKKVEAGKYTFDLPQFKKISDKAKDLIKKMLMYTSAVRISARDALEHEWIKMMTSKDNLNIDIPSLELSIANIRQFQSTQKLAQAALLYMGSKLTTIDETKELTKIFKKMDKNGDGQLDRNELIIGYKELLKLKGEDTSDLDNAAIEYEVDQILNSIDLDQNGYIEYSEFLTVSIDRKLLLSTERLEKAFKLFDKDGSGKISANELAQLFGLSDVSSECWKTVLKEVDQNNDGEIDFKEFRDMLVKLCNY

Sequence of Calcium-dependent protein kinase 1 (Plasmodium falciparum (isolate 3D7)) (P62344 whole entry, looked up): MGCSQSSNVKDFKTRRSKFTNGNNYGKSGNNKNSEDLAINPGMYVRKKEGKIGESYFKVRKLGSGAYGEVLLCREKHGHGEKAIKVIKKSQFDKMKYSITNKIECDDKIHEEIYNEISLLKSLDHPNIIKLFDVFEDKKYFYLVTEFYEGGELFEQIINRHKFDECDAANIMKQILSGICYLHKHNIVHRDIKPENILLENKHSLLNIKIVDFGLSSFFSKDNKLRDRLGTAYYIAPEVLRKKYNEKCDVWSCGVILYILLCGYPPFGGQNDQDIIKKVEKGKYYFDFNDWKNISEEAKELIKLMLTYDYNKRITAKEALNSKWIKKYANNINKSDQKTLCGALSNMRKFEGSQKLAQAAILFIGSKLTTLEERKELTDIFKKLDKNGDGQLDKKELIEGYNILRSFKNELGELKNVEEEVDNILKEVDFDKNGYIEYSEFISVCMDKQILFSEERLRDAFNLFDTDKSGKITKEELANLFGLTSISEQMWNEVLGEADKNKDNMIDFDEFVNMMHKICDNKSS
Sequence of Plasmodium falciparum protein kinase 6 (PK6, PF3D7_1337100) (Q8IDW1 1-305): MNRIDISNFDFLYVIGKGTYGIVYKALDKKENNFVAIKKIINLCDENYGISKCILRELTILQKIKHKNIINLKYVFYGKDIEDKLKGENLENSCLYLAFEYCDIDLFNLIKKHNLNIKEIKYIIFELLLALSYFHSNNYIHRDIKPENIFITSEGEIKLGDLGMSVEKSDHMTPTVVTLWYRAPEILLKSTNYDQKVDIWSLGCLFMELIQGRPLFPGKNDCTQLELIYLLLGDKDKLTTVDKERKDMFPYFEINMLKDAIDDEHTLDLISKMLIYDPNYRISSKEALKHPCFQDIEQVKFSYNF
Sequence of L-lactate dehydrogenase (Plasmodium falciparum (isolate CDC / Honduras)) (Q27743 whole entry, looked up): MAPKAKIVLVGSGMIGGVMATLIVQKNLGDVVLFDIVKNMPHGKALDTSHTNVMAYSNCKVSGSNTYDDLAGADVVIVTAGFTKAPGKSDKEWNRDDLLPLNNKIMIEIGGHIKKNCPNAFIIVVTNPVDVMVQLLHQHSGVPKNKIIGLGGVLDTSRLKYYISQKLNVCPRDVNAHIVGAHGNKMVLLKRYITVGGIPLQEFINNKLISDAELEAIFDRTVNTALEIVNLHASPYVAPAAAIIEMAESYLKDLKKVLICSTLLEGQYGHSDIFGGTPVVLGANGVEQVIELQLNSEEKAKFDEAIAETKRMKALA
Sequence of Protein kinase 7 (PK7), Plasmodium falciparum 3D7 (PF3D7_0213400) (Q7YTF7 1-343): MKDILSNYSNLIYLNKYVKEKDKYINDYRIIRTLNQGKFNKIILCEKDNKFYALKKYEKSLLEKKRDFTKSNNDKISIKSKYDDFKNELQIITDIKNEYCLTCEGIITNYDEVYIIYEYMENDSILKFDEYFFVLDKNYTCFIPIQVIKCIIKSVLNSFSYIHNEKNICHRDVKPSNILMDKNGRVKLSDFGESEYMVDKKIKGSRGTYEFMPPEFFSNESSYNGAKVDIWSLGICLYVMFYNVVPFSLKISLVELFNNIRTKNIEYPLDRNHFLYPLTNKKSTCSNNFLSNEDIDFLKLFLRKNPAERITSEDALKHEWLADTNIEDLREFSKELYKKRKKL

SMILES: CC1(C)N=C(N)N=C(N)N1OCc1ccc2ccccc2c1CON1C(N)=NC(N)=NC1(C)C
- growth inhibition [1]: 12%
- inhibition [2]: 8%
- inhibition [3]: 1%
- growth inhibition [4]: 96% (active)
- outcome [5]: inactive
- outcome [6]: inactive
- outcome [7]: inactive
- outcome [8]: inactive

SMILES: COc1ccc2nccc([C@@H](O)CN3CCC(NC(=O)/C=C/c4ccnc5ccccc45)CC3)c2c1
- growth inhibition [1]: 12%
- inhibition [2]: 19%
- inhibition [3]: -1%
- growth inhibition [4]: 91% (active)
- outcome [5]: inactive
- outcome [6]: inactive
- outcome [7]: inactive
- outcome [8]: inactive

SMILES: Cc1cc(-c2cc3nc4c(c(=O)n3[nH]2)CCCC4)c(C)o1
- growth inhibition [1]: 82% (active)
- inhibition [2]: 4%
- inhibition [3]: -4%
- growth inhibition [4]: 94% (active)
- outcome [5]: inactive
- outcome [6]: inactive
- outcome [7]: inactive
- outcome [8]: inactive

SMILES: O=C(Nc1cccnc1)c1cc(-c2cc(Cl)ccc2O)n[nH]1
- growth inhibition [1]: 85% (active)
- inhibition [2]: 7%
- inhibition [3]: 6%
- growth inhibition [4]: 98% (active)
- outcome [5]: inactive
- outcome [6]: inactive
- outcome [7]: inactive
- outcome [8]: inactive

SMILES: COc1nc2c(N3CCN(CCNCc4ccc5c(n4)NC(=O)CS5)CC3)ccnc2cc1F
- growth inhibition [1]: 96% (active)
- inhibition [2]: 18%
- inhibition [3]: -6%
- growth inhibition [4]: 101% (active)
- outcome [5]: inactive
- outcome [6]: inactive
- outcome [7]: inactive
- outcome [8]: inactive

SMILES: CC(C)c1ccc2oc(-c3ccc(NC(=O)c4ccc([N+](=O)[O-])o4)cc3)nc2c1
- growth inhibition [1]: 95% (active)
- inhibition [2]: 99% (active)
- inhibition [3]: 6%
- growth inhibition [4]: 100% (active)
- outcome [5]: inactive
- outcome [6]: inactive
- outcome [7]: inactive
- outcome [8]: inactive

SMILES: Cc1cc(NN=Cc2ccc(F)cc2)c2ccc(F)cc2n1
- growth inhibition [1]: 30%
- inhibition [2]: -7%
- inhibition [3]: 0%
- growth inhibition [4]: 99% (active)
- outcome [5]: inactive
- outcome [6]: inactive
- outcome [7]: inactive
- outcome [8]: inactive

SMILES: Fc1ccc2nc(-c3ccc(-c4ccc(CN5CCC(CCN6CCCCC6)CC5)cc4)s3)[nH]c2c1
- growth inhibition [1]: 101% (active)
- inhibition [2]: 96% (active)
- inhibition [3]: 3%
- growth inhibition [4]: 101% (active)
- outcome [5]: inactive
- outcome [6]: inactive
- outcome [7]: inactive
- outcome [8]: inactive

SMILES: COc1ccc(NC(=O)c2cccc(Br)c2)cc1N1CCN(CCCCCCCN2CCN(c3cc(NC(=O)c4cccc(Br)c4)ccc3OC)CC2)CC1
- growth inhibition [1]: 93% (active)
- inhibition [2]: 97% (active)
- inhibition [3]: 0%
- growth inhibition [4]: 99% (active)
- outcome [5]: inactive
- outcome [6]: inactive
- outcome [7]: inactive
- outcome [8]: inactive

SMILES: O=C1CCCN1CCCNCc1cccc(-c2ccc(-c3nc4ccc(C(F)(F)F)cc4[nH]3)s2)c1
- growth inhibition [1]: 99% (active)
- inhibition [2]: 19%
- inhibition [3]: -4%
- growth inhibition [4]: 100% (active)
- outcome [5]: inactive
- outcome [6]: inactive
- outcome [7]: inactive
- outcome [8]: inactive

SMILES: CCC1(CC)N=C(N)N=C(N)C1c1ccc(Cl)c(Cl)c1 (stereo not given)
- growth inhibition [1]: 20%
- inhibition [2]: -16%
- inhibition [3]: 7%
- growth inhibition [4]: 98% (active)
- outcome [5]: inactive
- outcome [6]: inactive
- outcome [7]: inactive
- outcome [8]: inactive

SMILES: CN(Cc1ccncc1)C(Cc1ccccc1)C1CCN(Cc2ccc(O)c(Cl)c2)CC1 (stereo not given)
- growth inhibition [1]: 97% (active)
- inhibition [2]: 22%
- inhibition [3]: -4%
- growth inhibition [4]: 96% (active)
- outcome [5]: inactive
- outcome [6]: inactive
- outcome [7]: inactive
- outcome [8]: inactive

SMILES: CCN(CCNC(=O)Cn1c(C)cc2cc([N+](=O)[O-])ccc21)c1cccc(C)c1
- growth inhibition [1]: 95% (active)
- inhibition [2]: -3%
- inhibition [3]: 6%
- growth inhibition [4]: 97% (active)
- outcome [5]: inactive
- outcome [6]: inactive
- outcome [7]: inactive
- outcome [8]: inactive

SMILES: COc1ccc(OC)c(-c2ccc(=O)n(CC(=O)Nc3cccc4ccccc34)n2)c1
- growth inhibition [1]: 95% (active)
- inhibition [2]: -9%
- inhibition [3]: 3%
- growth inhibition [4]: 101% (active)
- outcome [5]: inactive
- outcome [6]: inactive
- outcome [7]: inactive
- outcome [8]: inactive

SMILES: Cc1cc(Br)cnc1CCCCNc1cc(=O)c2ccccc2[nH]1
- growth inhibition [1]: 64% (active)
- inhibition [2]: -1%
- inhibition [3]: -1%
- growth inhibition [4]: 91% (active)
- outcome [5]: inactive
- outcome [6]: inactive
- outcome [7]: inactive
- outcome [8]: inactive

SMILES: COc1ccc(NC(=O)CCNc2cc(C)nc(NCCOc3ccccc3)n2)cc1
- growth inhibition [1]: 2%
- inhibition [2]: 0%
- inhibition [3]: -1%
- growth inhibition [4]: 96% (active)
- outcome [5]: inactive
- outcome [6]: inactive
- outcome [7]: inactive
- outcome [8]: inactive

SMILES: O=C(NCCCCCN1CCC(c2c[nH]c3ccccc23)CC1)Nc1cccc(Cl)c1
- growth inhibition [1]: 0%
- inhibition [2]: 36%
- inhibition [3]: -1%
- growth inhibition [4]: 86% (active)
- outcome [5]: inactive
- outcome [6]: inactive
- outcome [7]: inactive
- outcome [8]: inactive

SMILES: N#Cc1ccc(CN2CCC(Oc3ccc(NC(=O)c4cccs4)cc3)C2)cc1 (stereo not given)
- growth inhibition [1]: 65% (active)
- inhibition [2]: 5%
- inhibition [3]: 1%
- growth inhibition [4]: 82% (active)
- outcome [5]: inactive
- outcome [6]: inactive
- outcome [7]: inactive
- outcome [8]: inactive

SMILES: CCc1cn2c3c(cc(C(=O)N[C@@H](Cc4ccccc4)[C@H](O)CNC4CCCC4)cc13)N(C)S(=O)(=O)CC2
- growth inhibition [1]: 99% (active)
- inhibition [2]: 6%
- inhibition [3]: -8%
- growth inhibition [4]: 100% (active)
- outcome [5]: inactive
- outcome [6]: inactive
- outcome [7]: inactive
- outcome [8]: inactive

SMILES: O=C(Nc1ccc(-c2ccccc2)cc1)Nc1cccc(Cn2nc(Cl)c(N3CCCNCC3)cc2=O)c1
- growth inhibition [1]: 37%
- inhibition [2]: 13%
- inhibition [3]: -2%
- growth inhibition [4]: 101% (active)
- outcome [5]: inactive
- outcome [6]: inactive
- outcome [7]: inactive
- outcome [8]: inactive
